Experimental data taken from PubChem BioAssay (NCI).
The panel holds about 83,000 compounds, 20% with a hit somewhere; the sample as a whole holds those more often.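 Testing used 96-well plates and a 48-hour single-concentration exposure. Example: -40 means 40% of the starting cells died.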 Activity calls are given as the source filed them. Rule for the calls: active = growth percent below 10; inactive = the rest.

Experiments:
Test in all cases: NCI-60 one-dose screen, 48 h (100 = growth as untreated, 0 = no growth, -100 = all killed)
Settings in all cases: 10 µM unless noted
HCT-15 colon = tested on: HCT-15 colon
HT29 colon = tested on: HT29 colon
SNB-75 CNS = tested on: SNB-75 CNS
SNB-19 CNS = tested on: SNB-19 CNS
U251 CNS = tested on: U251 CNS
PC-3 prostate = tested on: PC-3 prostate
SK-MEL-5 melanoma = tested on: SK-MEL-5 melanoma
UACC-62 melanoma = tested on: UACC-62 melanoma
LOX IMVI melanoma = tested on: LOX IMVI melanoma
SK-MEL-28 melanoma = tested on: SK-MEL-28 melanoma
SK-MEL-2 melanoma = tested on: SK-MEL-2 melanoma
EKVX NSCLC = tested on: EKVX NSCLC
SN12C renal = tested on: SN12C renal
UO-31 renal = tested on: UO-31 renal
TK-10 renal = tested on: TK-10 renal
CAKI-1 renal = tested on: CAKI-1 renal
A498 renal = tested on: A498 renal
CCRF-CEM leukemia = tested on: CCRF-CEM leukemia
MOLT-4 leukemia = tested on: MOLT-4 leukemia
ACHN renal = tested on: ACHN renal

Measured: growth

CC(C)(C)c1cc(-c2cc(-c3ccccc3)[nH]c(=O)c2C#N)cc(C(C)(C)C)c1
active: SNB-75 CNS -32% | U251 CNS -22% | CAKI-1 renal -11.5%
inactive: HCT-15 colon 56.6% | HT29 colon 88.8% | SNB-19 CNS 25.7% | PC-3 prostate 53.3% | SK-MEL-5 melanoma 74.5% | UACC-62 melanoma 68.3% | LOX IMVI melanoma 49.2% | SK-MEL-28 melanoma 78.5% | SK-MEL-2 melanoma 94.4% | EKVX NSCLC 34.2% | SN12C renal 30.7% | UO-31 renal 24.2% | TK-10 renal 27.6% | A498 renal 21.5% | CCRF-CEM leukemia 68.9% | MOLT-4 leukemia 70.9%

CS(=O)(=O)c1ccc(-n2nc(C(=O)NCc3ccccc3)cc2-c2ccc(Cl)cc2)cc1
inactive: HCT-15 colon 66.3% | HT29 colon 74% | SNB-75 CNS 89.7% | SNB-19 CNS 78.9% | U251 CNS 80.7% | PC-3 prostate 75.5% | SK-MEL-5 melanoma 71.5% | UACC-62 melanoma 73.9% | LOX IMVI melanoma 89.4% | SK-MEL-28 melanoma 112% | SK-MEL-2 melanoma 92.9% | EKVX NSCLC 68% | SN12C renal 80.8% | TK-10 renal 104% | ACHN renal 91.3% | CAKI-1 renal 76.1% | A498 renal 124% | CCRF-CEM leukemia 58.6% | MOLT-4 leukemia 59.4%

COC(=O)c1c(C(=O)OC)c2ccc3c4ccccc4ccc3n2c1C(=O)C(C)Br (stereo not given)
inactive: HT29 colon 24% | SNB-75 CNS 94.3% | SNB-19 CNS 52.1% | U251 CNS 23.9% | PC-3 prostate 47.1% | SK-MEL-5 melanoma 24.4% | UACC-62 melanoma 33.5% | SK-MEL-28 melanoma 65.4% | SK-MEL-2 melanoma 26.9% | EKVX NSCLC 86.5% | SN12C renal 35.7% | UO-31 renal 45% | ACHN renal 43.9% | CAKI-1 renal 71.3% | A498 renal 87.2%
active: HCT-15 colon 9.95% | LOX IMVI melanoma -5.75% | CCRF-CEM leukemia -4.34% | MOLT-4 leukemia 0.188%

Cc1cccc(/C=C/c2ccc(NC(=S)NCCCCN(C)C)cc2)c1
active: HCT-15 colon -99.4% | HT29 colon -64.2% | SNB-75 CNS -84.4% | SNB-19 CNS -84% | U251 CNS -64.8% | PC-3 prostate -40.4% | SK-MEL-5 melanoma -92.3% | UACC-62 melanoma -88.4% | LOX IMVI melanoma -99.1% | SK-MEL-28 melanoma -96.5% | SK-MEL-2 melanoma -79.6% | EKVX NSCLC -90.5% | SN12C renal -84.5% | UO-31 renal -93.2% | TK-10 renal -89.8% | CAKI-1 renal -89.6% | CCRF-CEM leukemia -36.6% | MOLT-4 leukemia -16.1%

Nc1ccc(-c2ccc3ncnc(N4CCc5cc(F)c(Cl)cc54)c3c2)cn1
active: SNB-75 CNS -4.49% | EKVX NSCLC -29.2% | UO-31 renal 3.05% | ACHN renal 8.96% | CAKI-1 renal 5.25% | A498 renal -13.2% | MOLT-4 leukemia 1.81%
inactive: HCT-15 colon 24.8% | HT29 colon 25.9% | SNB-19 CNS 39.3% | U251 CNS 43.8% | PC-3 prostate 19% | SK-MEL-5 melanoma 16.6% | UACC-62 melanoma 15% | LOX IMVI melanoma 18.7% | SK-MEL-28 melanoma 41.4% | SK-MEL-2 melanoma 29% | SN12C renal 19.2% | CCRF-CEM leukemia 10.6%

O=C(Nc1ccc(S(=O)(=O)N2CCCCC2)cc1)C(Cl)Cl
inactive: HCT-15 colon 103% | HT29 colon 109% | SNB-75 CNS 103% | SNB-19 CNS 93.7% | U251 CNS 98% | PC-3 prostate 107% | SK-MEL-5 melanoma 105% | UACC-62 melanoma 106% | LOX IMVI melanoma 100% | SK-MEL-28 melanoma 130% | SK-MEL-2 melanoma 104% | EKVX NSCLC 95.4% | SN12C renal 112% | UO-31 renal 97% | ACHN renal 109% | CAKI-1 renal 97.9% | CCRF-CEM leukemia 127% | MOLT-4 leukemia 117%

CCCCNC(=S)Nc1ccc(OCc2nc3ccc(Cl)cc3[nH]2)cc1
inactive: HCT-15 colon 14.5% | HT29 colon 28.4% | SNB-75 CNS 26.4% | SNB-19 CNS 53% | U251 CNS 23.7% | PC-3 prostate 35.4% | SK-MEL-5 melanoma 42.5% | UACC-62 melanoma 29.9% | SK-MEL-28 melanoma 45.5% | EKVX NSCLC 28.9% | SN12C renal 19.2% | CAKI-1 renal 21.6% | A498 renal 90%
active: LOX IMVI melanoma -29.8% | SK-MEL-2 melanoma 7.47% | UO-31 renal 5.99% | CCRF-CEM leukemia 7.96% | MOLT-4 leukemia 9.85%

CN1CCN(C(=O)Oc2cc3c(c4ccccc24)[C@H](CCl)CN3C(=O)c2cc3cc(OCCCN4CCC4)ccc3[nH]2)[C@@H]2CSSC[C@H]21
active: HCT-15 colon 2.11% | HT29 colon 2.15% | SNB-75 CNS -64.6% | SNB-19 CNS -64.6% | U251 CNS -42.8% | PC-3 prostate -12.2% | SK-MEL-5 melanoma -74.1% | UACC-62 melanoma -81.9% | LOX IMVI melanoma -61.6% | SK-MEL-28 melanoma -39.5% | SK-MEL-2 melanoma -83.7% | EKVX NSCLC -50.6% | SN12C renal -75.8% | UO-31 renal -0.968% | ACHN renal -22.8% | CAKI-1 renal 1.34% | A498 renal -18.7% | CCRF-CEM leukemia -28% | MOLT-4 leukemia -9.2%

CCCSc1nnc(-c2sc3nc4ccccc4n3c2C)o1
inactive: HCT-15 colon 99.2% | HT29 colon 110% | SNB-75 CNS 95.6% | SNB-19 CNS 99.8% | U251 CNS 113% | PC-3 prostate 105% | SK-MEL-5 melanoma 98.5% | UACC-62 melanoma 94.5% | LOX IMVI melanoma 113% | SK-MEL-28 melanoma 110% | SK-MEL-2 melanoma 105% | EKVX NSCLC 103% | SN12C renal 105% | TK-10 renal 124% | ACHN renal 104% | CAKI-1 renal 104% | A498 renal 110% | CCRF-CEM leukemia 107% | MOLT-4 leukemia 92.3%

Cc1cc(C)c2[nH]c(=O)c(C(c3nnnn3Cc3ccc4c(c3)OCO4)N3CCN(C)CC3)cc2c1 (stereo not given)
inactive: HCT-15 colon 110% | HT29 colon 110% | SNB-75 CNS 115% | SNB-19 CNS 101% | U251 CNS 104% | PC-3 prostate 111% | SK-MEL-5 melanoma 107% | UACC-62 melanoma 104% | LOX IMVI melanoma 100% | SK-MEL-28 melanoma 105% | SK-MEL-2 melanoma 105% | EKVX NSCLC 106% | SN12C renal 108% | TK-10 renal 115% | ACHN renal 106% | CAKI-1 renal 97.7% | A498 renal 102% | CCRF-CEM leukemia 119% | MOLT-4 leukemia 82.3%

O=C(c1ccc(Cl)cc1)C1[C@H](c2ccccc2Cl)[C@@H](c2ccccc2)NC12C(=O)Nc1ccc(Br)cc12 (stereo not given in full)
active: HCT-15 colon -83.8% | HT29 colon -82.3% | SNB-75 CNS -28.7% | SNB-19 CNS -54.6% | U251 CNS -71.6% | PC-3 prostate -27.9% | SK-MEL-5 melanoma -95.5% | UACC-62 melanoma -86.2% | LOX IMVI melanoma -100% | SK-MEL-28 melanoma -95.4% | SK-MEL-2 melanoma -89.9% | EKVX NSCLC -42.2% | SN12C renal -83.9% | UO-31 renal -97.5% | CAKI-1 renal -47.6% | A498 renal -48% | CCRF-CEM leukemia -13.5% | MOLT-4 leukemia -24.5%

CCOc1ccccc1NC(=O)N/C(N)=N/c1nc2ccccc2s1
active: HCT-15 colon 2.52% | HT29 colon -48.7% | SK-MEL-5 melanoma -40.9% | LOX IMVI melanoma 0.997% | SN12C renal 8.49% | CCRF-CEM leukemia 0.25% | MOLT-4 leukemia 7.53%
inactive: SNB-75 CNS 32.8% | SNB-19 CNS 14.7% | U251 CNS 10.4% | PC-3 prostate 23.3% | UACC-62 melanoma 28.1% | SK-MEL-28 melanoma 54.3% | SK-MEL-2 melanoma 38.7% | EKVX NSCLC 42.9% | TK-10 renal 63% | ACHN renal 18.5% | CAKI-1 renal 17.8% | A498 renal 90.9%

S=C(Nc1ccccc1)Nc1ccc(OCc2nc3ccc(Cl)cc3[nH]2)cc1
inactive: HCT-15 colon 67.9% | HT29 colon 105% | SNB-75 CNS 89.4% | SNB-19 CNS 89.1% | U251 CNS 82.6% | PC-3 prostate 77.8% | SK-MEL-5 melanoma 82.8% | UACC-62 melanoma 77.3% | LOX IMVI melanoma 36.3% | SK-MEL-28 melanoma 87.9% | SK-MEL-2 melanoma 91.4% | EKVX NSCLC 67.2% | SN12C renal 78.8% | TK-10 renal 114% | ACHN renal 81.8% | CAKI-1 renal 84.1% | A498 renal 110% | CCRF-CEM leukemia 54.2% | MOLT-4 leukemia 52.3%

O=c1c(-c2nc(-c3ccccc3)c(-c3ccccc3)[nH]2)coc2ccc(F)cc12
inactive: HCT-15 colon 24.3% | HT29 colon 68.1% | SNB-75 CNS 39% | SNB-19 CNS 38.8% | U251 CNS 47.3% | PC-3 prostate 41.9% | SK-MEL-5 melanoma 47.7% | UACC-62 melanoma 49.9% | LOX IMVI melanoma 65.9% | SK-MEL-28 melanoma 69.6% | SK-MEL-2 melanoma 62.9% | EKVX NSCLC 25.7% | SN12C renal 68.9% | TK-10 renal 94.3% | ACHN renal 51% | CAKI-1 renal 64.9% | A498 renal 109% | CCRF-CEM leukemia 49% | MOLT-4 leukemia 23.6%

COc1ccc2ccccc2c1/C=C1\SC(=Nc2ccc(O)cc2)NC1=O
inactive: SNB-75 CNS 77.7% | SNB-19 CNS 24.5% | PC-3 prostate 21.5% | UACC-62 melanoma 16.4% | SK-MEL-28 melanoma 52.7% | SK-MEL-2 melanoma 27.1% | EKVX NSCLC 15.8% | UO-31 renal 17.7% | ACHN renal 17% | A498 renal 93.5%
active: HCT-15 colon 4.61% | HT29 colon 0.351% | U251 CNS 5.13% | SK-MEL-5 melanoma -53.6% | LOX IMVI melanoma -3.89% | SN12C renal 6.03% | CAKI-1 renal 9.94% | CCRF-CEM leukemia 2.89% | MOLT-4 leukemia 9.45%

C=CCSc1nnc(-c2ccc(-c3nc4ccc(Cl)cc4[nH]3)cc2)o1
inactive: HCT-15 colon 28% | HT29 colon 32.1% | SNB-75 CNS 45.9% | SNB-19 CNS 76.1% | U251 CNS 47.3% | PC-3 prostate 63.2% | SK-MEL-5 melanoma 35.9% | UACC-62 melanoma 39.4% | LOX IMVI melanoma 39.4% | SK-MEL-28 melanoma 60% | SK-MEL-2 melanoma 38.7% | EKVX NSCLC 60.8% | SN12C renal 63.1% | UO-31 renal 78.4% | ACHN renal 78.8% | CAKI-1 renal 49.2% | A498 renal 106% | CCRF-CEM leukemia 37.1% | MOLT-4 leukemia 48.9%
